An excerpt weighted towards active compounds, which were near 1.2% of everything screened.
RGS4-Gao reg = modulates binding of RGS4 to human Galphao | Multiplexed bead flow cytometry; actives lie on both sides | P09471 | AID 1415 | binding response (% of control), % at 10 µM | 220,000 compounds, 0.33% hits; in the data active = binding response below about 49% or above about 150%; inactive = in between;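 note: fluorescent Galphao activated with aluminum fluoride binding bead-coupled RGS4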
Target sequence (P09471 whole entry, looked up): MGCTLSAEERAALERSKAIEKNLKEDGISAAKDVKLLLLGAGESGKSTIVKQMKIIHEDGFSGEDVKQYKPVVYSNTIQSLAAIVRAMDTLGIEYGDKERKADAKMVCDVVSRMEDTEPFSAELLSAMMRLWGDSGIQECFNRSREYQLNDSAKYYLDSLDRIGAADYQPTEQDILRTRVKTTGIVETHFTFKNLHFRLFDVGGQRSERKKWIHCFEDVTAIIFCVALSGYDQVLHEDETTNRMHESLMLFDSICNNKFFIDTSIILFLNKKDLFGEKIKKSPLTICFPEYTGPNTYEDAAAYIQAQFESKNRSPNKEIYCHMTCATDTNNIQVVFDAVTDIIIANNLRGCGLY
RGS8-Gao reg = regulators of human RGS8-Galphao interaction; multiplexed bead flow cytometry, RGS8-Galphao binding; actives lie on both sides; response (percent of control binding), % at 10 µM; 220,000 compounds, 0.34% hits; in the data active = response below about 60% or above about 140%; inactive = in between;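 note: Galphao activated as the GDP aluminium fluoride complex binding bead-coupled RGS8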
RGS16-Gao = regulators of human RGS16-Galphao interaction | O15492+P09471 | bead-based flow cytometry RGS16-Galphao binding, fluorescence; actives lie on both sides | binding response (% of control), % at 10 µM | 220,000 compounds, 0.38% hits | AID 1441;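 note: Galphao activated by GDP with aluminum fluoride before binding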
Target sequence (O15492 whole entry, looked up): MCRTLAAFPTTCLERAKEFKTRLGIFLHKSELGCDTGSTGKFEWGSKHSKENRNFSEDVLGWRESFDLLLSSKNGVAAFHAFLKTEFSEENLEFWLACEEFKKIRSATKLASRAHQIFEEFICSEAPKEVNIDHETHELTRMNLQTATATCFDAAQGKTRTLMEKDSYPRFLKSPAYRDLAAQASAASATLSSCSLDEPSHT
Target sequence (P09471 whole entry, looked up): as the sequence (P09471 whole entry, looked up) above
GSH bead fluor = GSH bead compound fluorescence profile | fluorescence (KMESF) at 10 µM | GSH beads flow cytometry, compound fluorescence 488/530 nm; active compounds read high | 190,000 compounds, 0.25% hits | AID 1776; in the data active = fluorescence above about 89;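 note: glutathione beads carrying GST-tagged Bcl family fusion proteins plus one bare bead set; values are compound well signal with DMSO vehicle wells as background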
Avidin bead fluor = avidin bead compound fluorescence profile. Avidin beads, compound fluorescence 488/530 nm, flow cytometry; active compounds read high. fluorescence (KMESF) at 10 µM. 220,000 compounds, 0.38% hits. AID 1775; in the data active = fluorescence above about 47
RGS7-Gao reg = modulates binding of RGS7 to human Galphao; P09471; Multiplexed bead flow cytometry; actives lie on both sides; binding response (% of control), % at 10 µM; 220,000 compounds, 0.35% hits; AID 1439; in the data active = binding response below about 49% or above about 150%; inconclusive = no clear call, values can overlap the other calls; inactive = in between;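 note: fluorescent Galphao held in activated GDP-AlF4 state binding bead-coupled RGS7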
RGS4-Gao HTS = modulates binding between human RGS4 and Galphao. RGS4–Galpha-o binding response, % at 10 µM. multiplexed bead flow cytometry, RGS–Galpha-o binding. shares compounds with RGS16-Gao. AID 1504. 1,600 compounds, 99% hits;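 note: fluorescently labeled Galpha-o bound to GDP with aluminium fluoride binding biotinylated RGS beads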
Biotin-avidin = biotin-avidin bead binding disruption counter-screen. 1,700 tested, under 10 active. shares compounds with RGS16-Gao. inhibition, % at 10 µM. streptavidin beads, fluorescein-biotin binding, flow cytometry. AID 1783;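 active = inhibition above 50%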;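 note: median green fluorescence of gated singlet beads compared with DMSO control wells; 0% = DMSO wells and 100% = complete loss of bead fluorescence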
RGS8-Gao single = RGS8-Galphao interaction regulation, single point confirmation; 1,700 compounds, 3% hits; AID 1836; binding response (% of control), % at 10 µM; shares compounds with RGS16-Gao; bead-based flow cytometry RGS8-Galphao binding, fluorescence; actives lie on both sides; in the data active = binding response below about 72% or above about 130%; inactive = in between;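 note: Galphao activated as GDP AlF4 complex before binding bead RGS8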
RGS7-Gao confirm = confirmation of regulators of human RGS7-Galphao interaction; response (percent of control binding), % at 10 µM; shares compounds with RGS16-Gao; 1,700 compounds, 7.8% hits; bead-based flow cytometry RGS7-Galphao binding; actives lie on both sides; in the data active = response below about 75% or above about 130%; inactive = in between;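 note: fluorescent Galphao activated with GDP and aluminum fluoride binding bead-coupled RGS7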
RGS16-Gao single = RGS16-Galphao interaction regulation, single point confirmation; shares compounds with RGS16-Gao; bead-based flow cytometry, RGS16-Galphao binding; actives lie on both sides; response (% of control binding), % at 10 µM; 1,700 compounds, 4% hits; AID 1838; in the data active = response below about 74% or above about 130%; inactive = in between;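 note: Galphao activated as the GDP aluminium fluoride complex binding bead-coupled RGS16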
RGS4-Gao confirm = RGS4-Galphao interaction regulation, single point confirmation; 1,700 compounds, 4% hits; binding response (% of control), % at 10 µM; RGS4-Galphao binding, multiplexed bead flow cytometry; actives lie on both sides; shares compounds with RGS16-Gao; in the data active = binding response below about 74% or above about 130%; inactive = in between
RGS19-Gao single = confirmation of regulators of human RGS19-Galphao interaction; shares compounds with RGS16-Gao; bead-based flow cytometry RGS19-Galphao binding; actives lie on both sides; response (percent of control binding), % at 10 µM; 1,700 compounds, 5% hits; AID 1841; in the data active = response below about 50% or above about 160%; inactive = in between;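 note: 100% = no compound control and 0% = blank background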
Numbers without * were called inactive; i = inactive; ? = inconclusive; . = not tested or not shown; + = active, no number; [ ] = another dose, or the depositor's remark. Unless noted, the rule behind the calls is not given here.

SMILES | RGS4-Gao reg | RGS8-Gao reg | RGS16-Gao | GSH bead fluor | Avidin bead fluor | RGS7-Gao reg | RGS4-Gao HTS | Biotin-avidin | RGS8-Gao single | RGS7-Gao confirm | RGS16-Gao single | RGS4-Gao confirm | RGS19-Gao single
O=C(O)CCC(=O)NNC(=O)c1ccc(Br)cc1 | 99 | 97 | 95 | 10 | 6 | 91 | . | . | . | . | . | . | .
CC(C)NC(=O)c1onc(CSc2cccc(Cl)c2)c1C(=O)O | 101 | 100 | 103 | 41 | 11 | 99 | . | . | . | . | . | . | .
Cc1ccc(OCc2nnc(SCCN3CCOCC3)n2C)cc1 | 90 | 79 | 44 | 30 | 8 | 87 | . | . | . | . | . | . | .
CCOC(=O)N1CCN(C(=O)C2CCN(C(=O)c3cc(OC)cc(OC)c3)CC2)CC1 | 123 | 134 | 205*[activator] | 9 | 6 | 130 | 123* | 1 | 101 | 100 | 101 | 100 | 112
CC1CCC2(CC1)OCC1(CCC3(COC4(CCC(C)CC4)OC3)C1=O)CO2 (stereo unspecified) | 106 | 104 | 104 | 9 | 20 | 103 | . | . | . | . | . | . | .
Cc1[nH]n(-c2ccccc2)c(=S)c1C=Nc1cccc([N+](=O)[O-])c1 | 95 | 69 | 19* | 9 | 7 | 107 | 95* | 0 | 54* | 84 | 5.9* | 86 | 9.1*
Cc1nc2ccc(NC(=O)N(C)c3ccccc3)cc2s1 | 101 | 102 | 105 | 17 | 3 | 102 | . | . | . | . | . | . | .
C=C1SC(=Nc2ccccc2Cl)N(C(=O)c2sc3ccccc3c2Cl)C1(C)C | -16* | 9.4* | -13* | . | -2 | ? | . | 0 | 100 | 98 | 100 | 99 | 103
COc1ccccc1-n1c(-c2ccccc2)n[nH]c1=S | 106 | 104 | 110 | 18 | 31 | 159*[activator] | 106* | 4 | 99 | 176*[activator] | 137*[activator] | 133*[activator] | 157*[activator]
O=C(Nc1ccccc1[N+](=O)[O-])C1(c2ccccc2)CCOCC1 | 141 | 97 | 110 | 23 | 202* | 334*[activator] | 141* | 2 | 98 | 91 | 95 | 96 | 89
COc1ccc(-c2ccc(SCC(=O)N3CCOCC3)nn2)cc1OC | . | . | . | 39 | . | . | . | -2 | 103 | 105 | 106 | 106 | 108
CCOC(=O)c1nn(-c2ccccc2)c(=O)cc1SC(C)C | 103 | 108 | 134 | 25 | 21 | 102 | . | . | . | . | . | . | .
OC(CSc1c(Cl)cccc1Cl)CN1CCN(c2ccccc2F)CC1 (stereo unspecified) | 99 | 100 | 100 | 31 | 12 | 97 | . | . | . | . | . | . | .
O=c1[nH]c(=O)n(Cc2ccco2)c2c1C(C(F)(F)F)(C(F)(F)F)N=C(c1ccc(F)cc1)N2 | 98 | 106 | 98 | 8 | 11 | 104 | . | . | . | . | . | . | .
Cc1nn(-c2ccccc2)c(N)c1Sc1cccc([N+](=O)[O-])c1 | 111 | 120 | 202*[activator] | 8 | 12 | 122 | 111* | -1 | 103 | 103 | 105 | 104 | 103
Cc1ccc(NC(=O)Nc2cccs2)cc1 | 100 | 100 | 97 | 31 | 12 | 99 | . | . | . | . | . | . | .
CCCCN(Cc1cc2cc(OC)ccc2[nH]c1=O)C(=O)c1ccco1 | 106 | 103 | 101 | 11 | 5 | 107 | . | . | . | . | . | . | .
CC(C)COc1ccc2[nH]c3c(c2c1)CCCC3=O | 118 | 121 | 336*[activator] | 9 | 12 | 103 | 118* | 0 | 105 | 105 | 103 | 101 | 97
CC(=O)NNc1cc(N2CCOCC2)nc(N2CCOCC2)n1 | 104 | 101 | 101 | 16 | 9 | ? | . | . | . | . | . | . | .
Cc1cc(C(=O)CSc2nnc(-c3ccccc3)n2Cc2ccc3c(c2)OCO3)c(C)n1C | 99 | 98 | 89 | 29 | 7 | 99 | . | . | . | . | . | . | .
O=C(CSc1nnc(-c2ccccc2)o1)Nc1ccccc1F | 111 | 101 | 107 | 22 | 91* | 173*[activator] | 111* | 3 | 99 | 95 | 95 | 95 | 74
COC(C[C@@H](O)C[C@H](O)COCc1ccccc1)OC | 101 | 102 | 101 | . | 8 | ? | . | . | . | . | . | . | .
Cc1ccc(N=N/C(=C\O)C(=O)c2ccc(Cl)cc2)cc1 | 42* | 59* | 43 | 6 | 15 | 45* | . | -2 | 99 | 98 | 102 | 102 | 111
Cc1ccc(C(=O)COC(=O)CCCC(=O)Nc2cc(C(F)(F)F)ccc2Cl)cc1C | 20* | 26* | 11* | 8 | 0 | 12* | . | -1 | 100 | 96 | 99 | 99 | 88
CCOc1cc(/C=N/NC(=O)C(=O)Nc2cc(Cl)ccc2C)ccc1O | 102 | 103 | 102 | 12 | 8 | ? | . | . | . | . | . | . | .
SMILES | RGS4-Gao reg | RGS8-Gao reg | RGS16-Gao | GSH bead fluor | Avidin bead fluor | RGS7-Gao reg | RGS4-Gao HTS | Biotin-avidin | RGS8-Gao single | RGS7-Gao confirm | RGS16-Gao single | RGS4-Gao confirm | RGS19-Gao single
N/C(=N\OC(=O)c1ccco1)c1ccc(Cl)cc1 | 109 | 101 | 102 | 11 | 63* | 164*[activator] | 109* | 0 | 103 | 104 | 102 | 101 | 103
O=S1(=O)CCC(N=Cc2cc(Br)ccc2O)C1 (stereo unspecified) | 112 | 103 | 147 | 35 | 49* | 151*[activator] | 112* | 1 | 104 | 95 | 111 | 98 | 137
COc1ccc(OCCOc2ccccc2[N+](=O)[O-])cc1 | 117 | 126 | 180*[activator] | 10 | 15 | 111 | 117* | 0 | 100 | 103 | 101 | 102 | 94
C#CCOCCOCCOCCNc1nc(N2CCN(C(=O)[C@H]([C@@H](C)CC)n3cc([C@@H](N)CO)nn3)CC2)nc(N2CCN(C(=O)[C@H]([C@@H](C)CC)n3cc([C@@H](N)Cc4ccc(O)cc4)nn3)CC2)n1 | 22* | 41* | 18* | 18 | 0 | 18* | . | 0 | 100 | 101 | 99 | 99 | 88
CC(=O)N/C(N)=N/c1nc2cc([N+](=O)[O-])ccc2o1 | 97 | 76 | 98 | . | 5 | ? | . | -1 | 93 | 89 | 93 | 95 | 100
CCOC(=O)C1=C(C)NC(C)=C(C(=O)OCCNC(=O)c2cccnc2)C1c1cccc([N+](=O)[O-])c1 (stereo unspecified) | 108 | 124 | 213*[activator] | 6 | 3 | 111 | 108* | -2 | 85 | 70* | 78 | 81 | 104
COc1ccccc1N1CCN(S(=O)(=O)CC23CCC(CC2=O)C3(C)C)CC1 (stereo unspecified) | 23* | 15* | 14* | 30 | 0 | 17* | . | 0 | 99 | 101 | 98 | 96 | 70
